Results reported in the supplement of paper PMC11732987, “Enantioselective OTUD7B fragment discovery through chemoproteomics screening and high-throughput optimisation” (Communications Chemistry, 2025).

Tests used:
Test in all cases: log2 ratio of Biotin-Ahx-Ub-VS probe labelling (fragment/DMSO); higher = less target engagement (more negative = stronger competition), active = hit call of the paper (q ≤ 0.05, log2 ratio ≤ -1)
Conditions in all cases: compound concentration: 200 uM; treatment time: 3 h
USP19 = target: T1, USP19 (UniProt O94966)
T1 sequence (whole entry): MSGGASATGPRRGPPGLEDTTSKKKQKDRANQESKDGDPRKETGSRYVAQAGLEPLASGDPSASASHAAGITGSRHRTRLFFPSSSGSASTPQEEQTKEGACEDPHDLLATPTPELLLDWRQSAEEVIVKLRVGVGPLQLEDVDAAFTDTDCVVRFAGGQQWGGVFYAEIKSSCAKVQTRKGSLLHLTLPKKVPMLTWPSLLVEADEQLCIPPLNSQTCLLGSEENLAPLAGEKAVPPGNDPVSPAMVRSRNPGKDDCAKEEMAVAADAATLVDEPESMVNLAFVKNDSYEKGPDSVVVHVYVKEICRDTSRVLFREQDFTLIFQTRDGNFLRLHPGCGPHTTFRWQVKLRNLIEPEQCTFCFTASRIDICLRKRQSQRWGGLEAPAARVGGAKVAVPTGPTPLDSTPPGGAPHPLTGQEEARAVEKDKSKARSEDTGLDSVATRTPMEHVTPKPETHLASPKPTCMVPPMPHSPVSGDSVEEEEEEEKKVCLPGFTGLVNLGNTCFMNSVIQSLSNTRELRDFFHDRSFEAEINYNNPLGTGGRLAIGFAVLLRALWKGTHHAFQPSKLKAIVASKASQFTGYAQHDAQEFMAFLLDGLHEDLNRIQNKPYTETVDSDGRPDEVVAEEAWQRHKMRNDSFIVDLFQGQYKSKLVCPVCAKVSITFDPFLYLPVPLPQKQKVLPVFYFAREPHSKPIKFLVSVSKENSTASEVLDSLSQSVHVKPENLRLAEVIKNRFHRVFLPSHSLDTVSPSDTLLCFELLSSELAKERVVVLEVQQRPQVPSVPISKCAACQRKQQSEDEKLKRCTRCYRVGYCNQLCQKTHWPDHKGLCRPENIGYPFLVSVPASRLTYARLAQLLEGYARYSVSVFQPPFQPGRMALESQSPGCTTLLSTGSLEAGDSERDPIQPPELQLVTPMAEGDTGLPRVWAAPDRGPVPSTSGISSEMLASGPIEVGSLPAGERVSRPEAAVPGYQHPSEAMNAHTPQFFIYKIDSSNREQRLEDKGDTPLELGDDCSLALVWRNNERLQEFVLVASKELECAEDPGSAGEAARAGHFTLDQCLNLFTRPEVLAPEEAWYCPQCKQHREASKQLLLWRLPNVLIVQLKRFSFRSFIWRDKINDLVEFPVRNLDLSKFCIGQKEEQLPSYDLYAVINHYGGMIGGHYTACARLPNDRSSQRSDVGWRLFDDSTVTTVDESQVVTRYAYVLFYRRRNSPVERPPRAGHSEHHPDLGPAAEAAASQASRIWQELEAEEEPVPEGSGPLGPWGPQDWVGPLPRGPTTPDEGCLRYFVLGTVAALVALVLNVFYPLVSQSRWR
Outline: (§1)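 Fragment (200 µM) or vehicle was incubated for 3 h with triplicate HEK293T lysate samples of 495 µg, which were then treated with Biotin-Ahx-Ub-VS at 0.5 µM final for 1 h. Labelled DUBs were enriched on NeutrAvidin, digested with LysC and trypsin, and analysed by diaPASEF LC-MS/MS. Values are average log2 fragment/vehicle ratios from an unpaired t-test on global-median-normalised Spectronaut label-free quantities, using proteins with ≥2 unique peptides.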

USP22 = target: T2, USP22 (UniProt Q9UPT9)
T2 sequence (whole entry): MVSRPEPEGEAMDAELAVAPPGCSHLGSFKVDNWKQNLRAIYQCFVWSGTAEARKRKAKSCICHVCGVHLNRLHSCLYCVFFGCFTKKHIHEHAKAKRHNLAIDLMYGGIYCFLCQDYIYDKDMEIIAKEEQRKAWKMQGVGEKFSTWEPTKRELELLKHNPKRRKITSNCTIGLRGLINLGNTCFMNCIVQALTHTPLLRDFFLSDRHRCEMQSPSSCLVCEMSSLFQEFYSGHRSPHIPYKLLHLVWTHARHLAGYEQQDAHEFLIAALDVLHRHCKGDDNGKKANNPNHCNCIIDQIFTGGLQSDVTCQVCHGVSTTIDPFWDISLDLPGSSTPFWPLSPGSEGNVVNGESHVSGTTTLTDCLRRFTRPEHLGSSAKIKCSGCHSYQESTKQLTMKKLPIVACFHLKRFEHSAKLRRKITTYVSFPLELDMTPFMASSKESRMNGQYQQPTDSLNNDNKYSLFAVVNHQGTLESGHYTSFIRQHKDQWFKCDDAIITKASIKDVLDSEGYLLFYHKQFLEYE
Outline: as §1

USP24 = USP24 (UniProt Q9UPU5)
Outline: as §1

USP25 = target: T3, USP25 (UniProt Q9UHP3)
T3 sequence (whole entry): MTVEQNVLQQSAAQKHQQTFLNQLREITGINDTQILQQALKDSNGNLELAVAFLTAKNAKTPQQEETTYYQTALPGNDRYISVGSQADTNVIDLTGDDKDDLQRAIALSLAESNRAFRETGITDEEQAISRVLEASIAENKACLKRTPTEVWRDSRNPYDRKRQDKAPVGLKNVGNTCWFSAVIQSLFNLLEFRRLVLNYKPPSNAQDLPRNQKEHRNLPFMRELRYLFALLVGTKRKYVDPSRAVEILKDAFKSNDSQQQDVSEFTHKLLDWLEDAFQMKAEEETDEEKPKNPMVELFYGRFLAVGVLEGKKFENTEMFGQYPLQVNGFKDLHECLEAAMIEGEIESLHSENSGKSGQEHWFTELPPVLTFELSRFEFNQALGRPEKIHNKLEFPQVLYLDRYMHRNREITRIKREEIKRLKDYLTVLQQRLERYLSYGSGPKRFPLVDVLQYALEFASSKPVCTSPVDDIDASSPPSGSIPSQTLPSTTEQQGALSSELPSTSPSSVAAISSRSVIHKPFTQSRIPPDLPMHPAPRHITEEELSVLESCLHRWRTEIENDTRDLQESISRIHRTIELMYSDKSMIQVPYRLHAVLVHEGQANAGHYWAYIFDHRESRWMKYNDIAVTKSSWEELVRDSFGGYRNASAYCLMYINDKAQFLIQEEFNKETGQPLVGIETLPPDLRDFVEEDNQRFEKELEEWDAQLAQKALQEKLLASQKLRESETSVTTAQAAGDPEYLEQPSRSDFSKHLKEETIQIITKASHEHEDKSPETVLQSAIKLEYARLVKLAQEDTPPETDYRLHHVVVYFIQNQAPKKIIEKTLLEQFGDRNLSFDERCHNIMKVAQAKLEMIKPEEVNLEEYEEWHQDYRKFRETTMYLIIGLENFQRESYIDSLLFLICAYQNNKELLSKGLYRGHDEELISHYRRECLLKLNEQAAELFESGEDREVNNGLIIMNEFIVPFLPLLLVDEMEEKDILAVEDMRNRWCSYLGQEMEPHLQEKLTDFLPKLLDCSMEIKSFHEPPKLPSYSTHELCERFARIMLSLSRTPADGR
Outline: as §1

USP28 = target: T4, USP28 (UniProt Q96RU2)
T4 sequence (whole entry): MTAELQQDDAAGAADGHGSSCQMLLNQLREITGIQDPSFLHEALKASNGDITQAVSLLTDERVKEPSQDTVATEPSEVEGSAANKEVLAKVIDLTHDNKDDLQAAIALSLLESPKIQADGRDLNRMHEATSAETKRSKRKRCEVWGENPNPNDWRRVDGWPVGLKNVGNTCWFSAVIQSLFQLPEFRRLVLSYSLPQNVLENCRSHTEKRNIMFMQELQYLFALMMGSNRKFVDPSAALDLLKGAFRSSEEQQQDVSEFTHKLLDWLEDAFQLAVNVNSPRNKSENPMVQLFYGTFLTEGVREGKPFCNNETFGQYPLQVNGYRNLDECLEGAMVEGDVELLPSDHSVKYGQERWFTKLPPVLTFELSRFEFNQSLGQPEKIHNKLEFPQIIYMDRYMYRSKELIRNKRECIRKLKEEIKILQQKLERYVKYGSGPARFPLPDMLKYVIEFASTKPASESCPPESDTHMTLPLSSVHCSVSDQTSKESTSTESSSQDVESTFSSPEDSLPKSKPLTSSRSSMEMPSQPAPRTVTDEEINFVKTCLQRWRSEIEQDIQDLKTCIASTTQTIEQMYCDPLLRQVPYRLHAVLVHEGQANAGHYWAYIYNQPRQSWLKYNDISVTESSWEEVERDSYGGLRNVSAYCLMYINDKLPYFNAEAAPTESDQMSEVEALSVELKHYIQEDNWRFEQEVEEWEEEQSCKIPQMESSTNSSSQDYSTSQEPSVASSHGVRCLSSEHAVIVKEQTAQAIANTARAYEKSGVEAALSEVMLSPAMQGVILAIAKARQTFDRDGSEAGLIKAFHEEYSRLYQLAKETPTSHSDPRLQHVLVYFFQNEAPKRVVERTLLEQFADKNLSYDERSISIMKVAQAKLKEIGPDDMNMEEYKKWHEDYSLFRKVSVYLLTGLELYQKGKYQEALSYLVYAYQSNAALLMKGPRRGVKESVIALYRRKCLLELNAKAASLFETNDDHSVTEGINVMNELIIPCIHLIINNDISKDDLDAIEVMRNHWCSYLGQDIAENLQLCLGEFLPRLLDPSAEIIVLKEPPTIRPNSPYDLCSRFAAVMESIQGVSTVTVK
Outline: as §1

Measured: log2 ratio of Biotin-Ahx-Ub-VS probe labelling

Chain of USP24 (Q9UPU5 whole entry): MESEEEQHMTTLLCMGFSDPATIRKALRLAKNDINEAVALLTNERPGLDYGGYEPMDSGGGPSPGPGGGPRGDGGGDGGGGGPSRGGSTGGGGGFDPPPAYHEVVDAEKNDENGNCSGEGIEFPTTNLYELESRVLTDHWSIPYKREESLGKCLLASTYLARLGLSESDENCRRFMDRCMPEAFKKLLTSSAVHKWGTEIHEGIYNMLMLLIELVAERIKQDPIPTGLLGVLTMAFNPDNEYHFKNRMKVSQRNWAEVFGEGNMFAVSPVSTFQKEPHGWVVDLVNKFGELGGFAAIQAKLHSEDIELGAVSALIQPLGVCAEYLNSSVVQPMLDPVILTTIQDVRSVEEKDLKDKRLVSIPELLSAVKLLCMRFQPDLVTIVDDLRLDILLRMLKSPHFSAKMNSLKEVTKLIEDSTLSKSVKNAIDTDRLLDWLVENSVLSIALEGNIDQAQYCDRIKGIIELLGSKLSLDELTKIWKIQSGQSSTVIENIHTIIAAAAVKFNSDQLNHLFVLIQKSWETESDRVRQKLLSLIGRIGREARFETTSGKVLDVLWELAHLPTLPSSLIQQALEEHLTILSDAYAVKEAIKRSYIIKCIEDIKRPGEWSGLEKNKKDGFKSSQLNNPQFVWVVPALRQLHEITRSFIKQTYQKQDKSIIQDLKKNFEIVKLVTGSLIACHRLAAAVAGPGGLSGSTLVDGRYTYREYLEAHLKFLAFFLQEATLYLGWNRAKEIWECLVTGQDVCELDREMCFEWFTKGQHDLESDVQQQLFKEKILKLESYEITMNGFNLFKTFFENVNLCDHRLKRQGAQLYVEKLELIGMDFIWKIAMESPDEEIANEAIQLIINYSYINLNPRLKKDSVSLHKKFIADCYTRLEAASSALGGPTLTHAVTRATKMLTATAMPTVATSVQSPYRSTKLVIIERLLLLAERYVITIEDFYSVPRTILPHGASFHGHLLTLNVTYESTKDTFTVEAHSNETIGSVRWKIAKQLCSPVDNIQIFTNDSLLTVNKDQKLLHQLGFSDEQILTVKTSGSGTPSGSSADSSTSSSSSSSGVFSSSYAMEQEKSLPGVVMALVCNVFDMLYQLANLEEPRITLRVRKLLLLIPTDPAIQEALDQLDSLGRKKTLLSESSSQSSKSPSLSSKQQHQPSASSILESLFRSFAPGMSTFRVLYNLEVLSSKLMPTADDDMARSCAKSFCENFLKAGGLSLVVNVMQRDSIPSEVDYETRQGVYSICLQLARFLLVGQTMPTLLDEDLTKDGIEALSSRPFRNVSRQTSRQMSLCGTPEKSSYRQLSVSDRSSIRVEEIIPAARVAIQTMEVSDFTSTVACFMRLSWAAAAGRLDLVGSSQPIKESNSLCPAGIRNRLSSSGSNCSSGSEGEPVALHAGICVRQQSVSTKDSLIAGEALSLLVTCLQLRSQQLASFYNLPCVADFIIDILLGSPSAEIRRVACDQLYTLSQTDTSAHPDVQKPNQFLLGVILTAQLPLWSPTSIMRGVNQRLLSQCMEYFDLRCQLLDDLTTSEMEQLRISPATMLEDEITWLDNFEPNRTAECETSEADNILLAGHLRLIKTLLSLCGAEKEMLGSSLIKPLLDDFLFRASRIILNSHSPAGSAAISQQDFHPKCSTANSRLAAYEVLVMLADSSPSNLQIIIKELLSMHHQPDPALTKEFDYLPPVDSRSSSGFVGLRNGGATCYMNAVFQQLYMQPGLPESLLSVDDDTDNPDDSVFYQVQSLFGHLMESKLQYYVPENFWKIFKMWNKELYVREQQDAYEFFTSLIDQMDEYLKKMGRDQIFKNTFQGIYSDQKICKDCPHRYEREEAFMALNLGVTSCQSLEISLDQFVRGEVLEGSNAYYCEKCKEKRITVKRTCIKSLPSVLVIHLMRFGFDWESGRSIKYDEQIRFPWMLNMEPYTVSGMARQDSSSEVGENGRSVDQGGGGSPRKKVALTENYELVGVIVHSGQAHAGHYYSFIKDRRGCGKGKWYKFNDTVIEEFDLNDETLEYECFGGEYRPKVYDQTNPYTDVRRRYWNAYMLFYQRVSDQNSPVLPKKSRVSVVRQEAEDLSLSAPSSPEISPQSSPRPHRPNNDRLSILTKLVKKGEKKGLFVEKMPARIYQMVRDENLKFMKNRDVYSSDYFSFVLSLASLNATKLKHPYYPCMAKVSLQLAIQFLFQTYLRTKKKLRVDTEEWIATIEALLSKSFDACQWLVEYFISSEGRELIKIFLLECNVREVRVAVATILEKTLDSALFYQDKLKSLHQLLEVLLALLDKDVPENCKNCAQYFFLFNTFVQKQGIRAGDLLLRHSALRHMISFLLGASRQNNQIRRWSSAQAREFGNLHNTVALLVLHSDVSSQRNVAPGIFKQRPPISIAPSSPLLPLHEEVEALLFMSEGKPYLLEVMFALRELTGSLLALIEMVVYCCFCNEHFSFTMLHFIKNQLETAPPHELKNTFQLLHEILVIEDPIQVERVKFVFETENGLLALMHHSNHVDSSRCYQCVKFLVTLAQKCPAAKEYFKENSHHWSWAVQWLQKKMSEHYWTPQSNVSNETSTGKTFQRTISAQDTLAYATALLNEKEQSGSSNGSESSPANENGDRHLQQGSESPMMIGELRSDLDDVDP

CS(=O)(=O)c1ccc(CNC(=O)CCl)cc1
inactive: USP19 -0.123 | USP22 -0.163 | USP24 -0.159 | USP25 -0.385 | USP28 -0.583
